# A selection: hits, their analogues and other compounds. The true share with any hit is near 6%.
# D1 potentiator – potentiators of human D1 dopamine receptor | HEK293 TREx D1 cells, calcium flux, dopamine EC20 potentiation | potentiation, % at 10 µM | hit rate 0.036% among 360,000 | AID 504651; in the data active means potentiation above about 30%; further: 0% is about no effect
# Target sequence (P21728 whole entry, looked up): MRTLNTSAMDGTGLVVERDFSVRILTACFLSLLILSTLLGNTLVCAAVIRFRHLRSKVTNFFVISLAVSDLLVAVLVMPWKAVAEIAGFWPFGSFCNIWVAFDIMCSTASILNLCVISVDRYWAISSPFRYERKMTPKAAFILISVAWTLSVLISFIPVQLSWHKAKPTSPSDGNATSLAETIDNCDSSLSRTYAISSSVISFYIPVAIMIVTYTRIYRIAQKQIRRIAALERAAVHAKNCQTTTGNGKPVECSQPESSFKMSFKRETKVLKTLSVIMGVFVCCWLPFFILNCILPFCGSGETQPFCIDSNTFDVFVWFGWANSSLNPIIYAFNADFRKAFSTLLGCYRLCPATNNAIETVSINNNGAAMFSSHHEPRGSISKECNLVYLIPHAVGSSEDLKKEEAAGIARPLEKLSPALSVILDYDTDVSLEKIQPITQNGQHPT
# D3 ag – activates the human D3 dopamine receptor. P35462. max activation, %. hit rate 0.58% among 410,000. D3R DiscoveRx beta-arrestin cells, luminescence, 90 min. AID 652048; in the data active means max activation above about 30%; further: 0% is about no effect
#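 Cells at 1500/well, incubated overnight, then treated with pinned compounds (dopamine as control) for 90 min at 37 degrees C. DiscoveRx reagent added for 30 - 60 minutes at room temperature; luminescence read.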
# D1 ag – human D1 receptor agonism. hit rate 1% among 360,000. P21728. activation, % at 2 µM. HEK293 T-REx D1 cells, calcium flux, agonist mode; in the data active means activation above about 30%; further: 0% is about no effect
#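 Inducible HEK293 T-REx D1 cells, force-coupled to calcium signalling, were plated at 4000 cells/well with tetracycline and held overnight at 30 C. After no-wash calcium dye loading, compound-evoked calcium rise over 180 s flagged agonists.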
# D3 antag – D3 dopamine receptor (human) antagonism | P35462 | D3R cells, DiscoveRx beta-arrestin luminescence, antagonist mode; stronger effect = lower value | max response, negative = inhibition, % | hit rate 2.5% among 360,000 | AID 652054; in the data active means max response below about -50%; inconclusive means no clear call, values can overlap the other calls; further: on the % scale 0 is the no-effect control and ±100 the full control effect
#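 Cells expressing the human receptor were seeded at 1500 cells/well, incubated overnight at 37 degrees C in 5% CO2, then exposed to library compounds with dopamine controls for 90 minutes at 37 degrees C before luminescent detection.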
# D1 antagonist – blocks dopamine activation of the human D1 receptor; P21728; HEK293 TREx D1 cells, calcium flux, dopamine EC80; stronger effect = lower value; activity change, negative = inhibition, % at 10 µM; hit rate 3.2% among 360,000; in the data active means activity change below about -30%; further: on the % scale 0 is the no-effect control and ±100 the full control effect
#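 Kinetic fluorescence of a calcium dye serves as the read-out. D1-expressing Hek293 Trex cells, induced overnight at 30 C, are exposed to compound for 180 s before an EC80 dopamine addition, then read 180 s further.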
# An asterisk follows results filed as active; ? = inconclusive; · = no result shown; ! = a repeat was not active.
SMILES,D1 potentiator,D3 ag,D1 ag,D3 antag,D1 antagonist
CCn1cc(C(=O)OCC(=O)c2cc(C)n(-c3ccc(OC(F)F)cc3)c2C)c(=O)c2ccc(C)nc21,-7.0,1.3,0.5,3.2,-32.3*
COc1ccc(Nc2sc(C(=O)c3ccccc3)c(N)c2C(=O)Nc2cc(C)ccc2C)c(OC)c1,1.4,-0.7,47.1*,·,-18.6
O=C(COc1ccc(Cl)cc1)Nc1ccc2nc(SCC(=O)N3CCOCC3)sc2c1,-1.9,10.3,10.7,·,-35.9*
CCN(CC)c1ccc(/C=c2\sc3nnc(-c4ccccc4Cl)n3c2=O)cc1,-4.5,1.8,59.0*,-2.0,-8.2
N#C/C(=C\c1c[nH]c2ccccc12)C(N)=O,-2.9,0.1,1.0,8.8,11.7
CCCCCn1c(=O)c(F)cn(Cc2ccc(OC)c([N+](=O)[O-])c2)c1=O,-0.6,-1.2,1.4,-2.1,7.9
CC(C)CCN1CCN(CCCc2ccccc2)CC1CCO (centres undefined),-1.5,-14.9,0.2,-15.0,-3.6
Cc1ccc(-n2nc3cc(C)c(NC(=O)COc4ccccc4)cc3n2)cc1,0.6,0.5,3.9,·,-12.6
O=c1[nH]c(SCc2ccccc2Cl)nc2c1CCCC2,-1.0,30.5*,4.7,54.9,-3.4
CC(=O)NC(c1ccco1)c1cc(Br)c2cccnc2c1O (centres undefined),-0.2,·,7.6,·,2.3
COc1cc2c(cc1OC)C(COc1ccc(C(C)C)cc1)N(C(=O)COc1ccccc1)CC2 (centres undefined),-1.8,4.3,7.1,·,-9.9
Cc1cc(OCC(=O)NC2CCN(Cc3ccccc3)CC2)c2c(C)c(C)c(=O)oc2c1,-5.6,-16.7,1.8,-81.7*,-25.4
CN1CCN(Cc2ccc(Sc3ccc(Cl)cc3)c([N+](=O)[O-])c2)CC1,0.1,-43.6,78.7*,-55.0*,-22.3
COc1ccc(CCNc2nc(SCc3cccc(Cl)c3)nc3ccccc23)cc1OC,4.8,8.5,5.4,·,16.4
O=S(=O)(Nc1cccc(S(=O)(=O)N2CCOCC2)c1)c1cccs1,0.8,2.9,1.1,-0.6,0.4
Brc1cccc(CNCCCN2CCOCC2)c1,-5.6,-12.8,2.6,?,7.5
CCNC(=O)c1cc(Cl)ccc1OC,1.4,3.1,0.7,-6.9,-21.0
O=C1Nc2ccccc2-n2nnnc2C1N1CCN(C(=O)c2ccco2)CC1 (centres undefined),·,6.0,·,2.9,·
CC1CN(C(=O)C(C)N2CCN(c3ccccc3Cl)CC2)CC(C)O1 (centres undefined),-8.4,-6.0,0.9,-1.5,-36.8*
CCCCCCCCCc1ccc(OCCOCCO)cc1,·,11.0,·,·,·
Cc1ccc([N+](=O)[O-])c(OCCCN2CCCCCC2)c1,-11.8,-10.9,-0.1,?,·
CN1CCN(c2ccc(S(=O)(=O)N3CCCCC3)cc2NC(=O)CCc2ccccc2)CC1,·,-5.6,33.0*,1.0,0.7
Cc1cccc(NC(=O)c2nc[nH]c2C(=O)N[C@@H](C)C(=O)OCc2ccccc2)c1,-4.2,10.0,2.3,39.4,-33.0*
COc1ccc(-n2cc(CNC3CCC(O)CC3)c(-c3cccc(F)c3)n2)cc1 (centres undefined),2.6,7.5,36.3*,6.7,5.3
COCCCn1c(SC(C)C(=O)NC2CC2)nc2ccccc2c1=O (centres undefined),7.8,-11.1,0.9,3.8,6.7
SMILES,D1 potentiator,D3 ag,D1 ag,D3 antag,D1 antagonist
O=C(NN=C1C2CC3CC1CC(Cl)(C3)C2)c1cccs1,-18.4,-1.8,0.2,-3.9,-38.6*
CC[C@@]1(C(=O)OC)N[C@H](CN(C)S(=O)(=O)c2ccccc2)[C@@H]2C(=O)N(C)C(=O)[C@@H]21,·,34.1*,·,12.3,·
CCc1ccc(NC(=O)COC(=O)c2nc3nc(C)cc(C)n3n2)cc1,-2.1,4.6,1.9,2.4,-20.6
CCCOc1ccc(F)cc1-c1cc(C(=O)NCc2cc(C(F)(F)F)cc(C(F)(F)F)c2)[nH]n1,·,1.4,·,85.4,·
Cc1ccc(NC(=O)Cc2c(C(=O)O)c(C)cn2C)cc1Cl,3.8,6.6,0.3,·,8.6
OCC#CCSc1nnc(-c2cccc3ccccc23)o1,-3.5,·,10.2,·,-6.3
Cc1ccc(C)c(Nc2nc3nonc3nc2Nc2cccc(C)c2C)c1,-2.5,-6.9,8.0,·,-30.5*
Cc1cc(OCCN2CCOCC2)ccc1Cl,-2.5,2.1,5.4,-23.8,-93.9*
CC(C)NC(=O)C1(C)CSCC(=O)N1Cc1cccs1 (centres undefined),·,0.4,·,7.5,·
COc1ccc(NC(=S)N(CCCN2CCC(C)CC2)Cc2cccs2)cc1Cl,-13.4,-23.8,12.2,-79.8*,-21.0
CCOC(=O)C(=CNc1cc(OC)ccc1-n1cccc1)C(=O)OCC,-0.5,50.9*,6.8,90.6,-19.8
CCN(CC)S(=O)(=O)c1ccc(NC(=O)c2cc3ccc4cccnc4c3[nH]2)cc1,-6.8,-13.3,3.8,·,10.4
CCN(CC)CCn1c(NCc2ccc(OC)cc2)nc2ccccc21,-8.7,-14.2,-0.6,-66.6*,-4.0
CC(C)[C@H](NC(=O)C1CCN(S(=O)(=O)c2ccccc2)CC1)C(=O)NCc1ccccc1,-2.9,-0.9,2.2,-14.6,-44.7*
CSCCC(c1nnnn1-c1c(C)cccc1C)N1CCN(C/C=C/c2ccccc2)CC1 (centres undefined),·,-13.9,·,-95.1*,·
COc1ccccc1/C=C/C(=O)OC(C)CN1CCCCC1 (centres undefined),-3.9,-13.6,1.6,-59.7*,13.8
Cn1c(=O)c2c(nc(SCC(=O)NCC3CCCO3)n2C)n(C)c1=O (centres undefined),-2.6,15.3,1.3,19.9,-7.4
Cc1ccn2cc(CNC(=O)c3cccc(C(F)(F)F)c3)nc2c1,0.9,-24.6,-1.0,·,-10.4
O=C(COC(=O)/C=C/c1cccc(C(F)(F)F)c1)NC1CCS(=O)(=O)C1 (centres undefined),-4.2,-8.6,1.6,-10.1,0.3
COc1ccc(NC(=O)c2c(C)nn(-c3ccccc3)c2Cl)cc1,-16.4,10.1,-0.2,0.1,-19.8
CC(=O)OCC(=O)NCCCOc1cccc(CN2CCCCC2)c1,·,-67.0,·,-80.6*,·
COc1ccccc1N1CCN(C(=O)c2cc3c(-c4ccccc4F)nn(C)c3s2)CC1,2.1,56.0*,6.2,·,14.7
Cc1cc(OCCCN2CCC(C(O)(c3ccccc3)c3ccccc3)CC2)ccc1Br,·,-8.7,·,-0.5,·
Cc1ccc(C2NC(=O)c3c(sc4c3CCN(C)C4)N2)s1 (centres undefined),4.7,-25.2,21.2,-55.4*,4.9
COc1ccc(NC(=O)NCC2CCN(Cc3ccccc3F)CC2)c(OC)c1,2.2,-18.5,0.8,·,6.6
